Screening data deposited in PubChem by National Center for Advancing Translational Sciences (NCATS).
GLP1R inv ag: qHTS of GLP-1 Receptor Inverse Agonists (Inhibition Mode); Glucagon-like peptide 1 receptor (Homo sapiens), P43220; HEK293 GLP-1R CRE-luciferase, luminescence, 24 h; GLP-1R form is constitutively active; 1.6% of 410,000 active; AID 624417, 2012; Potency, µM (series often up to 38.3 µM), usual class: inhibitors; also: nearly all actives have a fitted effect of over 55% in size
Target sequence (P43220 whole entry, looked up): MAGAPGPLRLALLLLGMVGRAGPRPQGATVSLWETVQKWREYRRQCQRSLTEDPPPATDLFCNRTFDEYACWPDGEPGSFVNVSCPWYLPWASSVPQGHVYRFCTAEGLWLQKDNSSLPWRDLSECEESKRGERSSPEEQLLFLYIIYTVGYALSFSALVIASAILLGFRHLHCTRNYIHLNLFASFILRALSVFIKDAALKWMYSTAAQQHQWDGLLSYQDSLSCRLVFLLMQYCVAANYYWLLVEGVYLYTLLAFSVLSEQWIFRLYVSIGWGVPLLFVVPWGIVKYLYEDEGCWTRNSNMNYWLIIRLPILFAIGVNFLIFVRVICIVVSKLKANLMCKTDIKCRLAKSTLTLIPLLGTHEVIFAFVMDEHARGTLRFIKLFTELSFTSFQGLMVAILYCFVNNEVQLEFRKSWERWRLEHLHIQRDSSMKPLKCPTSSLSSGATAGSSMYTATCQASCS
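Cells are plated, allowed 12 hours at 37 deg C, then treated with compounds for 24 hr before luciferase detection reagent is added and luminescence is read after 12 min at room temperature. The HEK293 line carries constitutively active GLP-1R with a cAMP-responsive reporter.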
GLP1R cytotox: qHTS of GLP-1 Receptor Inverse Agonists: Cytotox Screen; 0.13% of 410,000 active; Potency, µM (doses to about 38.3 µM), most hits filed as inhibitors; HEK293 cAMP-luciferase reporter cells, luminescence, 24 h;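 also: loss of luciferase light is scored as toxicity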
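Compound-treated cells are incubated 24 hr at 37 deg C under 5% CO2 after a 12 hour attachment period, then luciferase detection reagent is added and luminescence is measured following 12 min at room temperature; lowered signal indicates toxicity.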
GLP-1R agonist: qHTS of GLP-1 Receptor Agonists; HEK293 GLP-1R CRE-luciferase, luminescence, 4-6 h; cells express a hypersensitive GLP-1R form; Potency, µM (doses to about 45.6 µM), usual class: activators; AID 624172, 2012; 0.007% of 380,000 active
BRCA1 expr up: qHTS Assay to Identify Small Molecule Activators of BRCA1 Expression; Potency, µM (highest dose often 46.1 µM), most hits filed as activators; MCF7-BRCA1-FFLuc reporter, luminescence, 48 h; response scale: scaled: vehicle 0%, 10 µM genistein 100%; 1.1% of 380,000 active; also: nearly all actives have a fitted effect of over 80% in size
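Luminescence from a BRCA1-driven firefly luciferase in MCF7 cells was the read-out, taken 15 min after substrate addition following 48 h compound exposure at 37 °C. Data were normalized to a 10 microM genistein control and DMSO vehicle.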
Large screens that a line does not name were inactive. Hits are enriched below; roughly 2.6% of the tested compounds scored in any of these assays. Calls follow the shape of the dose curve; as a rule, active = well fitted curve in the direction sought with a large enough effect; inconclusive = small, poorly fitted or top-dose-only effect, or another doubt; inactive = no such curve, though single readings can be large; an effect the other way counts as inactive or inconclusive.

Nc1nnc(SCc2cn3cc(Cl)ccc3n2)s1	none
COc1cc2nc(N3CCCN(C)CC3)nc(NC3CCN(Cc4ccccc4)CC3)c2cc1OC	none (no result: GLP1R inv ag, GLP1R cytotox, GLP-1R agonist)
COc1ccc2nc(Nc3nc(C)c(C(C)=O)s3)sc2c1	GLP1R inv ag inconclusive, BRCA1 expr up inconclusive
CNc1cc(CSc2ccc(Cl)cc2)nc(C)n1	BRCA1 expr up 5µM
CN(C(=O)c1ccco1)c1nc(-c2ccc(F)cc2)cs1	BRCA1 expr up 4.47µM
C(=Nc1ccc2ccccc2n1)c1cccnc1	none (no result: GLP1R inv ag, GLP1R cytotox, GLP-1R agonist)
S=C(Nc1ccc(Br)cc1)Nc1ccc2c(c1)OCCO2	GLP1R inv ag inconclusive, BRCA1 expr up 11µM
Cc1ccc(CC(=O)NO)cc1	none (no result: GLP1R inv ag, GLP1R cytotox, GLP-1R agonist)
Cc1ccsc1/C=N/Nc1cccc(C(=O)O)c1	GLP1R inv ag 4.5µM
CC(=O)c1cccc(NC(=O)c2sc3nc4n(c(=O)c3c2C)CCCCC4)c1	none
O=C(COc1ccccc1C(=O)Nc1ccccc1)Nc1ccc(-c2ccccc2)cc1	none (no result: GLP1R inv ag, GLP1R cytotox, GLP-1R agonist)
Cc1c(Br)c([N+](=O)[O-])nn1CC(=O)N1CCc2ccccc2C1	none
COC(=O)C1(C(=O)OC)C[C@H](/C=C/c2ccccc2)N(Cc2ccccc2OC)[C@@H]1c1ccc(F)cc1	none (no result: GLP-1R agonist, BRCA1 expr up)
CCn1c(SCC(=O)N2CCCc3ccccc32)nc2ccccc2c1=O	GLP1R inv ag inconclusive
COc1ccccc1C(=O)NC(CCSC)C(=O)NNC(=O)c1ccncc1 (centres undefined)	none
CCc1ccc(-c2nnn(CCC#N)n2)cc1	BRCA1 expr up 12.6µM
O=c1[nH]c(=O)n([C@@H]2C[C@H](O)[C@H](CO)O2)cc1I	none (no result: GLP1R inv ag, GLP1R cytotox, BRCA1 expr up)
CCC(=O)N(C)CCc1cc2c(c(OC)c1/C=N/NC(=O)c1ccc(Br)cc1)OCO2	none
CCOc1ccc(-c2nonc2NC(=O)c2oc3cc(C)ccc3c2C)cc1	none (no result: GLP-1R agonist, BRCA1 expr up)
Cc1cc(C(=O)CSc2ccc(Cl)cc2)cc(C)c1OC(=S)N(C)C	GLP1R inv ag inconclusive, BRCA1 expr up 5µM
Cc1cc(O)c(C(C)C)cc1NC(=O)Nc1cccc2ccccc12	GLP1R inv ag 6.31µM
COc1cc(SC)ccc1C(=O)Nc1ccc(Br)cn1	GLP1R inv ag inconclusive, BRCA1 expr up inconclusive
CCCC(=O)N1CCC1(C)C(=O)Nc1ccc2c(c1)CCN2C(C)=O (centres undefined)	none
Cc1ccc(C2(C)NC(=O)N(CC(=O)Nc3ccc(Cl)c(S(=O)(=O)N4CCCCC4)c3)C2=O)cc1 (centres undefined)	GLP1R inv ag 10µM
COc1cccc(CNC(=O)CCc2ccc(OC)c(OC)c2)c1	none
c1ccc(Nc2nnc(SCc3cccc4ccccc34)s2)cc1	none
Cn1c(CCNC(=O)c2ccco2)nc2cc(NC(=O)c3ccco3)ccc21	BRCA1 expr up 8.91µM
CCCCCCCCCCCCCCCCCC(=O)[O][Al]	none (no result: GLP1R inv ag, GLP1R cytotox, BRCA1 expr up)
C=C[C@@]1(C)CC(=O)[C@]2(O)[C@@]3(C)[C@@H](O)CCC(C)(C)[C@@H]3[C@H](O)[C@H](OC(C)=O)[C@@]2(C)O1	GLP-1R agonist 1.3µM
COc1cc(SC)ccc1C(=O)Nc1ccc(C)cc1C	BRCA1 expr up 7.9µM
COc1ccc(NC(=O)c2cc(-c3cccs3)on2)cc1OC	none
Cc1cccc(-c2ncc(S(=O)(=O)C(C)(C)C)c(N)n2)c1	GLP-1R agonist inconclusive, BRCA1 expr up 5µM
O=c1c2ccccc2nnn1-c1ccc(Br)cc1	BRCA1 expr up 4.5µM
Cc1nc2cc(NC(=O)NCc3ccco3)ccc2n1C	BRCA1 expr up 11.2µM
COc1cccc(CNC(C)(C)CO)c1OCc1ccc(Cl)cc1	GLP1R inv ag 11.2µM
O=C(CNc1cccc2ccccc12)N/N=C/c1ccc(OC(=O)/C=C/c2ccco2)cc1	GLP1R inv ag 8.91µM
Cc1ccc(COn2c(-c3ccc(Cl)cc3Cl)nc3ncccc32)cc1	GLP1R inv ag 10µM
Cn1c(=O)c2c(ncn2CC(=O)OCC(=O)Nc2ccc(F)cc2F)n(C)c1=O	none
C[C@@]12C(=O)Nc3ccc(Cl)cc3C(=O)N1[C@H]1c3cc(Cl)ccc3OC[C@@H]1[C@@H]2c1ccccc1	GLP1R inv ag inconclusive
COc1ccc(CNC(=O)c2cnn(-c3ccc(F)cc3)c2-n2cccc2)cc1	none
Cn1c(Oc2ccc(Cl)cc2)c(C=O)c2ccccc21	GLP1R inv ag inconclusive
Cc1ccc(-n2ncc3c(NC4CCCCCC4)ncnc32)cc1	GLP1R inv ag 4.5µM (no result: GLP-1R agonist, BRCA1 expr up)
CS/C(Nc1cc(Cl)ccc1Cl)=C(/C#N)C(=O)c1ccco1	GLP1R inv ag 6.3µM
O=C(OCC(=O)N1CCCC1)c1c[nH]c2ccccc12	none
O=C(CCOc1ccccc1)Nc1ccc(Br)cc1	GLP1R inv ag inconclusive, BRCA1 expr up 7.94µM
CCc1nn(CC(=O)NCCCN(CC)CC)c(=O)c2cc3sc(C)cc3n12	GLP1R inv ag 10µM
Cc1ccc(-n2c(-c3ccc(Br)cc3)nc3c(cnn3-c3ccccc3)c2=O)cc1	none (no result: GLP-1R agonist, BRCA1 expr up)
Cc1nc2cc(NC(=O)c3ccco3)ccc2n1C	GLP1R inv ag inconclusive
COCCN=C1Sc2nc3c(C)cccc3cc2CN1Cc1ccco1	GLP1R inv ag 8.9µM
CCOC(=O)Cc1c(C)nc2c(-c3cccc(Br)c3)cnn2c1C	none
COC(=O)c1ccc(COC(=O)c2ccc(SC)cc2OC)cc1	GLP-1R agonist inconclusive, BRCA1 expr up 8.9µM
COc1ccc(OC)c(CNC(=O)Cn2nc(C)c3nn(-c4ccc(Cl)cc4)c(C)c3c2=O)c1	none (no result: GLP-1R agonist, BRCA1 expr up)
CCCOc1ccc(-c2nnc(N)s2)cc1	BRCA1 expr up 4.47µM
COc1cccc(/C=N/Nc2nc3ccccc3[nH]2)c1OC	BRCA1 expr up 7.9µM
O=C(NCCC(=O)N1CCCCC1)c1ccc(Br)cc1	BRCA1 expr up 10µM
O=C(CCC(=O)c1ccc[nH]1)c1ccc(Cl)cc1	BRCA1 expr up 7.1µM
CCOc1ccccc1N(CC(=O)NC1CCCCC1)C(=O)c1nsc(Cl)c1Cl	GLP1R inv ag 10µM
CCOC(=O)Nc1sc2c(c1C(=O)OCC)CCC2	none
Cn1cc(Cl)c(C(=O)N/N=C/c2ccc3c4c(cccc24)CC3)n1	BRCA1 expr up 1.26µM
CCN(CC)S(=O)(=O)c1ccc(N2CCOCC2)c(NC(=O)c2cc(C)cc(C)c2)c1	none
COc1ccc(NC(=O)CN(C)C(=O)CNC(=O)c2sc3ccccc3c2Cl)cc1	BRCA1 expr up 7.94µM
CC(C)(C)c1ccc(-c2nc(C#N)c(NCc3ccncc3)o2)cc1	GLP1R cytotox inconclusive, BRCA1 expr up 11µM
COC(=O)C[C@H]1C[C@H]2c3cc(NC(=O)NC4CCCC4)ccc3O[C@H]2[C@@H](CO)O1	none
CC(=O)c1ccc(NC(=O)c2cc(C)nc3c2c(C)nn3-c2ccc(C)cc2)cc1	none (no result: GLP-1R agonist, BRCA1 expr up)
Cn1ccnc1SCC(=O)c1ccc2ccccc2c1	BRCA1 expr up 6.3µM
